Results published in PubChem BioAssay.
Active and inactive are the calls of the source.

Key:
Albumin (Bos taurus) = Albumin (Bos taurus) (UniProt P02769); assay: bovine serum albumin binders on microarray, profiling panel, artefact control for SMM control protein annotation, biochemical, small-molecule microarray, Alexa647 label, 635/667 nm fluorescence (AID 1118); conditions: BSA-A647 binding, fluorescence 635 nm, higher = more signal;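 further: score merges 667 nm emission intensity and signal-to-noise per printed compound spot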
[1] = small-molecule microarray binders of probe aXIP, primary screen, biochemical, NeuroSMM set, 635/667 nm fluorescence (AID 1119); conditions: higher = more signal, called active from +8 up or from −8 down;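 further: probe is the protein aXip251-270 applied at 1 µg/mL to compound-printed slides; binding of probe to printed compounds measured as 667 nm fluorescence plus signal to noise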
[2] = small-molecule binders of probe aNOTCH3, primary screen, biochemical, small-molecule microarray, 635/667 nm fluorescence (AID 1120); conditions: higher = more signal;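 further: probe is a biotin-tagged antibody raised against NOTCH3 rather than NOTCH3 protein; score merges spot fluorescence near 667 nm with spot signal to noise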
[3] = small-molecule binders of probe aNOTCH2, primary screen, biochemical, small-molecule microarray, 635/667 nm fluorescence (AID 1121); conditions: higher = more signal;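 further: score merges feature fluorescence read at 667 nm with its signal to noise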
[4] = target: Carbonic anhydrase 2 (Homo sapiens) (UniProt P00918); assay: CAII small-molecule binders, profiling panel, biochemical, small-molecule microarray, Alexa647-labelled CAII (AID 1122); conditions: CAII-A647 binding fluorescence, higher = more signal
[5] = COS7 lysate on small-molecule microarray, probe aHis, 635 nm (AID 1123); conditions: COS7 cell lysate, fluorescence, higher = more signal;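 further: z-score combines 667nm fluorescence intensity with signal-to-noise per printed compound spot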
[6] = compound binding in COS7 lysate, probe aLAP1, primary screen, cell lysate, small-molecule microarray (AID 1124); conditions: probe aLAP1, fluorescence, higher = more signal;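 further: lysate comes from COS7 cells expressing LAP1 and is applied at 0.3 µg/mL; score merges spot fluorescence near 667 nm with signal-to-noise over triplicate slides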
Sam68 (KHDRBS1) = assay: Sam68 small-molecule binders, primary screen, biochemical, small-molecule microarray, 635 nm fluorescence (AID 1125); conditions: small-molecule microarray binding, higher = more signal;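 further: score merges 667 nm channel intensity with signal to noise over triplicate slides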
[7] = test system: Chordin-like protein 2 (CHRDL2); assay: CHRDL2 small-molecule binders, primary screen, biochemical, small-molecule microarray, 635 nm fluorescence (AID 1126); conditions: small-molecule microarray binding, fluorescence 635 nm; higher = more signal;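 further: printed compound slides probed with Chrdl2 protein at 4 µg/mL for 1 h at 4 C; score merges 667 nm emission intensity with signal to noise over three replicate slides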
[8] = target: Concanavalin-A (Canavalia ensiformis) (UniProt P02866); assay: ConA small-molecule binders, primary screen, artefact control for SMM control protein annotation, biochemical, small-molecule microarray, Alexa647 label, 635 nm (AID 1127); conditions: ConA-A647 binding fluorescence, higher = more signal;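 further: z combines 667 nm emission intensity with signal-to-noise across three replicate slides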
Sequence of Concanavalin-A (Canavalia ensiformis) (P02866 whole entry, looked up): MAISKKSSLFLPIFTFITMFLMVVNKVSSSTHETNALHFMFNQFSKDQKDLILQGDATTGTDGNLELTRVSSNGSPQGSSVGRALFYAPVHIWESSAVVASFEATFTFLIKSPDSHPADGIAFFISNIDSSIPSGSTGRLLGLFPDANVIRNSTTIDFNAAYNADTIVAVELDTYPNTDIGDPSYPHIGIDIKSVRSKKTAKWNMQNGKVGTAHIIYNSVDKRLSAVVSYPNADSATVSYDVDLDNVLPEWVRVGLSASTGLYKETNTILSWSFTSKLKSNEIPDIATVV

Sequence of Albumin (Bos taurus) (P02769 whole entry, looked up): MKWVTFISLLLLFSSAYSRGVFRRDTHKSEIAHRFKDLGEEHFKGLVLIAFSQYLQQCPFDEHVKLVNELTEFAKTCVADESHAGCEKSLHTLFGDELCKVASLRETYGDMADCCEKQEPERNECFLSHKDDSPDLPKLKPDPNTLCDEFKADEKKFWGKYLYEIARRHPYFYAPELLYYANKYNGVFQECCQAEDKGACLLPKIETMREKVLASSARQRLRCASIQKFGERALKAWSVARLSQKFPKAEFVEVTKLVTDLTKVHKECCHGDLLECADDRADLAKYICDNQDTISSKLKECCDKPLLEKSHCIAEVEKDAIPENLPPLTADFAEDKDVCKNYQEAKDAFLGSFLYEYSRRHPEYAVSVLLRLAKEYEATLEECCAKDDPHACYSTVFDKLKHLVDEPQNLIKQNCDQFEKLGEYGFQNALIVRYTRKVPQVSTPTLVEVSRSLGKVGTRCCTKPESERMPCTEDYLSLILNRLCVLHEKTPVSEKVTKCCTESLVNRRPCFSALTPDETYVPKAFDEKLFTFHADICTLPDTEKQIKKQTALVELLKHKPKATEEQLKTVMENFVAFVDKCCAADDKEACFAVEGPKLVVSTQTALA

Compound | composite z-score (Albumin (Bos taurus)) | composite Z-score [1] | composite z-score [2] | composite z-score [3] | composite z-score [4] | composite z-score [5] | composite z-score [6] | composite z-score (Sam68 (KHDRBS1)) | composite z-score [7] | composite z-score [8]
C=CCOC(=O)[C@H]1[C@@H]2C(=O)O[C@@H](c3ccccc3)[C@@H](c3ccccc3)N2[C@@H](c2ccc(OCCOC(=O)[C@@H]3C[C@@H]4C(=O)N5CCC[C@H]5C(=O)N4[C@@H]3c3cccc(OCCO)c3)cc2)[C@]12C(=O)Nc1ccc(I)cc12 | -0.656 | 0.686 (inactive) | 1.12 | 0.117 | 0.269 | 1.15 | 0.322 | 1.29 | 1.18 | 1.14
CS(=O)(=O)CCOC(=O)C1=CC(CCCO)=CC(c2ccc(CN3CCCC3)cc2)N(Cc2cccc(OC(F)(F)F)c2)C=C1C(=O)OCCS(C)(=O)=O (stereo not given) | 0.0883 | 0.25 (inactive) | 0.111 | -0.0254 | 0.454 | 1.16 | 0.0212 | 1.26 | 0.379 | 0.644
CCOc1ccc(N2C(=O)CSC2c2cccc([N+](=O)[O-])c2)cc1 (stereo not given) | 0.954 | 0.625 (inactive) | 0.133 | -0.14 | 0.36 | 1.63 | 0.181 | 0.829 | 0.428 | 0.789
C=C(CCCC)C(=O)CC[C@@H](OC(C)=O)c1ccc(CO)o1 | -0.855 | -0.666 (inactive) | -0.0581 | -0.108 | 0.645 | 0.423 | -0.0353 | 0.628 | 0.869 | 0.0313
CCCC[C@H]1C[C@@H]1[C@@H]1N(P(=O)(c2ccccc2)c2ccccc2)C[C@@](O)(c2ccccc2)CC12CC2 | 0.951 | 0.863 (inactive) | 0.169 | 0.0525 | 0.374 | 2.28 | 0.473 | 0.944 | -1.95 | 0.499
COc1cc(OC)c(C(O)C2C=CC3C(=O)NC(=O)C3N2Nc2ccccn2)cc1Br (stereo not given) | -0.257 | 0.172 (inactive) | -0.0026 | -0.0598 | 0.819 | 0.973 | 0.487 | 0.755 | 1.02 | 0.747
C=CCOC(=O)[C@H]1[C@@H]2C(=O)O[C@@H](c3ccccc3)[C@@H](c3ccccc3)N2[C@@H](c2ccc(OCCOC(=O)[C@H]3C[C@H]4C(=O)N[C@@H](CCCCN(C)C)C(=O)N4[C@H]3c3cccc(OCCO)c3)cc2)[C@]12C(=O)Nc1ccc(I)cc12 | -0.427 | 0.715 (inactive) | 0.0306 | -0.154 | 0.228 | 0.986 | -0.0143 | 1.3 | 1.39 | 1.12
